This is an account of results in PubChem BioAssay (NCI).

Compounds without any hit were thinned out: in the full panel of roughly 83,000, 20% have a hit.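 Cells were grown in 96-well plates and exposed to the test compound at a single concentration for 48 hours; results are reported as percent growth, with values below 10 considered active.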 Unmarked numbers belong to inactive results. Active and inactive are the calls of the source.

Holding throughout (assay): NCI-60 one-dose screen, 48 h (100 = growth as untreated, 0 = no growth, -100 = all killed)
Holding throughout (conditions): 10 µM unless noted

The test system of test [1] is NCI-H23 lung.
Test [2] deals with NCI-H226 lung.
Test [3] concerns NCI-H322M lung.
Test [4] deals with HOP-62 NSCLC.
For test [5], the system named is NCI-H460 lung.
In test [6] the test system is HOP-92 NSCLC.
For test [7], the system named is NCI-H522 lung.
Test [8] relates to A549/ATCC NSCLC.
For test [9], the system named is 786-0 renal.
Test [10] relates to COLO 205 colon.
The subject of test [11] is DU-145 prostate.
For test [12], the system named is K-562 leukemia.
Test [13] relates to MALME-3M melanoma.
Test [14] has as its system MDA-MB-231 breast.
In test [15] the test system is RXF 393 renal.
Test [16] relates to SF-268 CNS.
For test [17], the system named is SF-295 CNS.
Test [18] relates to SF-539 CNS.
For test [19], the system named is UACC-257 melanoma.
The subject of test [20] is M14 melanoma.

Consider `O=C(O)C1CCCCN1c1nc(Cl)nc(Cl)n1` (stereo not given), for which the growth in [1] is 98.9%; in [2] it was 89.1%; in test [3], 106%; in test [4] it was 101%; in [5], 105%; in test [6], 106%. Moreover, the growth is 93.3% in test [7]; 101% in [8]; 105% in [9]; 106% in test [10]; 107% in test [11]; 103% in [12]. Moreover, the growth in test [13] was 108%; in test [14], 110%; in test [15], 113%; in [16] it was 99.2%; in test [17] it was 101%; in test [18], 92.6%. Besides, the growth in test [19] is 100%; in test [20], 108%.
For `C=C[C@@H]1C[C@@H]2Cc3ccccc3N1O2`, the growth in [1] was 98.9%; in test [2], 109%; in test [3], 112%; in test [4], 96.6%; in test [5], 107%; in test [6], 126%. The growth in [7] is 120%; in test [8], 96.3%; in test [9] it was 104%; in [10] it was 116%; in [11], 120%; in [12], 54.3%. Moreover, the growth in test [13] is 125%; in [14], 106%; in [15], 119%; in test [16], 116%; in [17], 99.8%; in test [18], 103%. The growth was 97.7% in test [19] and 102% in test [20].
As to `COc1ccc(-c2cn(-c3cccc(C(=O)/C=C/c4cc(OC)c(OC)c(OC)c4)c3)c(=O)[nH]2)cc1OC`, the growth in test [1] is 93.9%; in test [2] it was 87.9%; in test [3], 95.5%; in [4] it was 93%; in [5], 91%; in test [6], 61.2%. The growth in [7] is 74.4%; in test [8], 89.5%; in test [9] it was 80.2%; in test [10] it was 90.9%; in test [11], 98.6%; in [12] it was 50.7%. Further, the growth in test [13] is 86%; in [14], 72.1%; in test [15], 65.8%; in [16] it was 65.8%; in test [17], 96.5%; in test [18], 76.5%. The growth in [19] and in test [20] was 80.1% each time.
For `O=C(CN1CCN(c2cc3c(cc2F)c(=O)c(C(=O)N/N=C/c2ccccc2O)cn3C2CC2)CC1)N/N=C\c1ccccc1O`, the growth was 28.2% in [1]; 36.4% in test [2]; 25.4% in [3]; 24.5% in test [4]; 0.87% (active) in [5]; 52% in [6]. Also, the growth is 22.6% in test [7]; 17.8% in [8]; 7.83% (active) in test [9]; 17.4% in test [10]; 21.2% in test [11]; 8.3% (active) in test [12]. Also, the growth in test [13] was 22.3%; in [14], 25.3%; in test [15], 27.9%; in [16], 16.6%; in [17], 21.5%; in [18], 11.1%. Besides, the growth in test [19] was 20%; in test [20], -27.6% (active).
Consider `c1ccc(Nc2nc(Nc3ccccc3)nc(Nc3ccccc3)n2)cc1`, for which the growth is 86.5% in test [1]; 89% in test [2]; 57.3% in test [3]; 90.6% in test [4]; 78% in [5]; 60.9% in [6]. Moreover, the growth in [7] is 84.5%; in test [8], 79.9%; in test [9], 100%; in test [10], 76.1%; in test [11], 93.6%; in test [12], 92.7%. For the same molecule, the growth was 88.7% in test [13]; 79.2% in test [14]; 84.3% in test [15]; 106% in [16]; 69% in test [17]; 90.7% in [18]. Further, the growth in test [19] was 82.9%; in test [20] it was 89%.
As for `CN1CCN(Cc2ccc(NC(=O)c3cncc(C#Cc4cnc(N)c5cnccc45)c3)cc2C(F)(F)F)CC1`, the growth in test [1] was 4.51% (active); in [2], -28.4% (active); in test [3], 13%; in [4], -23.7% (active); in test [5] it was -9.5% (active); in test [6] it was -58.6% (active). For the same molecule, the growth in test [7] was 10.8%; in [8], 20%; in [9] it was 23.1%; in test [10], -20.2% (active); in test [11], 10%; in test [12], 1.52% (active). Further, the growth was -75.6% (active) in test [13]; -61.2% (active) in test [14]; -48.3% (active) in test [15]; 16.5% in test [16]; 8.91% (active) in test [17]; -73.8% (active) in test [18]. Further, the growth was -1.75% (active) in [19] and -41.6% (active) in test [20].
As to `c1coc(CNc2ccnc(Nc3ccc(OCCN4CCCCC4)cc3)n2)c1`, the growth in test [1] was 86.7%; in test [2], 68.1%; in test [3] it was 101%; in test [4], 93.1%; in test [5], 89.2%; in test [6] it was 69.5%. Further, the growth is 85.3% in [7]; 92.5% in test [8]; 94.9% in [9]; 89.5% in test [10]; 91.6% in test [11]; 27.6% in [12]. Besides, the growth in test [13] is 110%; in test [14], 82.6%; in test [15], 71.3%; in test [16], 90.4%; in test [17] it was 95.1%; in test [18], 76.4%. Besides, the growth in test [19] was 87.3%; in test [20] it was 102%.
